# From the supplement of paper PMC8728848
# About 410 targets per protein were measured; listed, in parts, are those with the strongest signals and a random draw of the rest.
# Tests used:
# Assay in all cases: glycan array binding signal (z-score within array); higher = stronger binding
# Details in all cases: glycan notation: IUPAC condensed, linker removed
# [1] = molecular target: Fuc(a1-2)Gal(b1-3)GlcNAc(b1-3)[Neu5Ac(a2-6)Gal(b1-4)GlcNAc(b1-6)]Gal(b1-4)Glc
# Outline: (§1)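 Columns mapping to the same glycan were averaged after glycan names were converted to IUPAC-condensed notation. The data come from 3228 arrays in the Consortium for Functional Glycomics database, limited to those with an available protein sequence. Binding is reported as a within-array Z-score averaged across arrays of one protein sequence and across linkers.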
# [2] = molecular target: Fuc(a1-2)Gal(b1-4)GlcNAc(b1-3)Gal(b1-4)GlcNAc(b1-2)Man(a1-3)[Fuc(a1-2)Gal(b1-4)GlcNAc(b1-3)Gal(b1-4)GlcNAc(b1-2)Man(a1-6)]Man(b1-4)GlcNAc(b1-4)GlcNAc
# Outline: as §1
# [3] = molecular target: Fuc(a1-2)Gal(b1-4)GlcNAc(b1-3)GalNAc
# Outline: as §1
# [4] = molecular target: Fuc(a1-2)Gal6S(b1-3)GlcNAc
# Outline: as §1
# [5] = molecular target: Fuc(a1-2)[Gal(a1-3)]Gal(b1-4)GlcNAc
# Outline: as §1
# [6] = molecular target: Fuc(a1-2)[Gal(a1-3)]Gal(b1-4)GlcNAc(b1-2)Man(a1-3)[Fuc(a1-2)[Gal(a1-3)]Gal(b1-4)GlcNAc(b1-2)Man(a1-6)]Man(b1-4)GlcNAc(b1-4)GlcNAc
# Outline: as §1
# [7] = molecular target: Fuc(a1-2)[GalNAc(a1-3)]Gal(b1-4)GlcNAc
# Outline: as §1
# [8] = molecular target: Fuc(a1-2)[GalNAc(a1-3)]Gal(b1-4)GlcNAc(b1-2)Man(a1-3)[Fuc(a1-2)[GalNAc(a1-3)]Gal(b1-4)GlcNAc(b1-2)Man(a1-6)]Man(b1-4)GlcNAc(b1-4)GlcNAc
# Outline: as §1
# [9] = molecular target: Fuc(a1-2)[GalNAc(a1-3)]Gal(b1-4)[Fuc(a1-3)]GlcNAc
# Outline: as §1
# [10] = molecular target: Fuc(a1-2)[GalNAc(a1-3)]Gal(b1-4)[Fuc(a1-3)]GlcNAc(b1-3)GalNAc
# Outline: as §1
# [11] = molecular target: Fuc(a1-3)[Gal(b1-4)]GlcNAc(b1-2)Man(a1-3)[Fuc(a1-3)[Gal(b1-4)]GlcNAc(b1-2)Man(a1-6)]Man(b1-4)GlcNAc(b1-4)GlcNAc
# Outline: as §1
# Gal(a1-3)Gal = molecular target: Gal(a1-3)Gal
# Outline: as §1
# Gal(a1-4)Gal(b1-4)Glc = molecular target: Gal(a1-4)Gal(b1-4)Glc
# Outline: as §1
# Gal(b1-3)GalNAc = molecular target: Gal(b1-3)GalNAc
# Outline: as §1
# [12] = molecular target: Gal(b1-3)GalNAc(b1-4)Gal(b1-4)Glc
# Outline: as §1
# [13] = molecular target: Gal(b1-3)GlcNAc(b1-3)Gal(b1-4)GlcNAc
# Outline: as §1
# [14] = molecular target: Gal(b1-3)GlcNAc(b1-3)Gal(b1-4)GlcNAc(b1-6)[Gal(b1-3)GlcNAc(b1-3)]Gal(b1-4)Glc
# Outline: as §1
# [15] = molecular target: Gal(b1-4)GlcNAc(b1-3)Gal(b1-4)GlcNAc(b1-2)Man(a1-3)[Gal(b1-4)GlcNAc(b1-3)Gal(b1-4)GlcNAc(b1-2)Man(a1-6)]Man(b1-4)GlcNAc(b1-4)[Fuc(a1-6)]GlcNAc
# Outline: as §1
# [16] = molecular target: Gal(b1-4)GlcNAc(b1-3)Gal(b1-4)GlcNAc(b1-2)[Gal(b1-4)GlcNAc(b1-3)Gal(b1-4)GlcNAc(b1-6)]Man(a1-6)[Gal(b1-4)GlcNAc(b1-3)Gal(b1-4)GlcNAc(b1-2)Man(a1-3)]Man(b1-4)GlcNAc(b1-4)GlcNAc
# Outline: as §1
# [17] = molecular target: Gal(b1-4)GlcNAc(b1-3)Gal(b1-4)GlcNAc(b1-3)Gal(b1-4)GlcNAc(b1-2)Man(a1-3)[Gal(b1-4)GlcNAc(b1-3)Gal(b1-4)GlcNAc(b1-3)Gal(b1-4)GlcNAc(b1-2)Man(a1-6)]Man(b1-4)GlcNAc(b1-4)[Fuc(a1-6)]GlcNAc
# Outline: as §1
# [18] = molecular target: Gal(b1-4)GlcNAc(b1-3)Gal(b1-4)GlcNAc(b1-3)Gal(b1-4)GlcNAc(b1-2)[Gal(b1-4)GlcNAc(b1-3)Gal(b1-4)GlcNAc(b1-3)Gal(b1-4)GlcNAc(b1-6)]Man(a1-6)[Gal(b1-4)GlcNAc(b1-3)Gal(b1-4)GlcNAc(b1-3)Gal(b1-4)GlcNAc(b1-2)Man(a1-3)]Man(b1-4)GlcNAc(b1-4)[Fuc(a1-6)]GlcNAc
# Outline: as §1
# [19] = molecular target: Gal(b1-4)GlcNAc(b1-3)Gal(b1-4)GlcNAc(b1-3)Gal(b1-4)GlcNAc(b1-3)Gal(b1-4)GlcNAc(b1-2)Man(a1-3)[Gal(b1-4)GlcNAc(b1-3)Gal(b1-4)GlcNAc(b1-3)Gal(b1-4)GlcNAc(b1-3)Gal(b1-4)GlcNAc(b1-2)Man(a1-6)]Man(b1-4)GlcNAc(b1-4)GlcNAc
# Outline: as §1
# [20] = molecular target: Gal(b1-4)GlcNAc(b1-3)Gal(b1-4)GlcNAc(b1-3)Gal(b1-4)GlcNAc(b1-3)Gal(b1-4)GlcNAc(b1-2)Man(a1-3)[Gal(b1-4)GlcNAc(b1-3)Gal(b1-4)GlcNAc(b1-3)Gal(b1-4)GlcNAc(b1-3)Gal(b1-4)GlcNAc(b1-2)Man(a1-6)]Man(b1-4)GlcNAc(b1-4)[Fuc(a1-6)]GlcNAc
# Outline: as §1
# [21] = molecular target: Gal(b1-4)GlcNAc(b1-3)Gal(b1-4)GlcNAc(b1-3)Gal(b1-4)GlcNAc(b1-3)Gal(b1-4)GlcNAc(b1-2)[Gal(b1-4)GlcNAc(b1-3)Gal(b1-4)GlcNAc(b1-3)Gal(b1-4)GlcNAc(b1-3)Gal(b1-4)GlcNAc(b1-6)]Man(a1-6)[Gal(b1-4)GlcNAc(b1-3)Gal(b1-4)GlcNAc(b1-3)Gal(b1-4)GlcNAc(b1-3)Gal(b1-4)GlcNAc(b1-2)Man(a1-3)]Man(b1-4)GlcNAc(b1-4)[Fuc(a1-6)]GlcNAc
# Outline: as §1
# [22] = molecular target: Gal(b1-4)GlcNAc(b1-3)Gal(b1-4)GlcNAc(b1-3)Gal(b1-4)GlcNAc(b1-3)Gal(b1-4)GlcNAc(b1-3)Gal(b1-4)GlcNAc(b1-2)Man(a1-3)[Gal(b1-4)GlcNAc(b1-3)Gal(b1-4)GlcNAc(b1-3)Gal(b1-4)GlcNAc(b1-3)Gal(b1-4)GlcNAc(b1-3)Gal(b1-4)GlcNAc(b1-2)Man(a1-6)]Man(b1-4)GlcNAc(b1-4)GlcNAc
# Outline: as §1
# [23] = molecular target: Gal(b1-4)GlcNAc(b1-3)Gal(b1-4)GlcNAc(b1-3)Gal(b1-4)GlcNAc(b1-3)Gal(b1-4)GlcNAc(b1-3)Gal(b1-4)GlcNAc(b1-2)[Gal(b1-4)GlcNAc(b1-3)Gal(b1-4)GlcNAc(b1-3)Gal(b1-4)GlcNAc(b1-3)Gal(b1-4)GlcNAc(b1-3)Gal(b1-4)GlcNAc(b1-6)]Man(a1-6)[Gal(b1-4)GlcNAc(b1-3)Gal(b1-4)GlcNAc(b1-3)Gal(b1-4)GlcNAc(b1-3)Gal(b1-4)GlcNAc(b1-3)Gal(b1-4)GlcNAc(b1-2)Man(a1-3)]Man(b1-4)GlcNAc(b1-4)[Fuc(a1-6)]GlcNAc
# Outline: as §1
# [24] = molecular target: Gal(b1-4)GlcNAc(b1-3)Gal(b1-4)GlcNAc(b1-6)[Gal(b1-3)]GalNAc
# Outline: as §1
# [25] = molecular target: Gal(b1-4)GlcNAc(b1-6)[Gal(b1-4)GlcNAc(b1-3)]GalNAc
# Outline: as §1
# GalNAc(a1-3)Gal = molecular target: GalNAc(a1-3)Gal
# Outline: as §1
# [26] = molecular target: GlcNAc(a1-6)Gal(b1-4)GlcNAc
# Outline: as §1
# [27] = molecular target: GlcNAc(b1-3)Gal(b1-4)GlcNAc(b1-2)Man(a1-3)[GlcNAc(b1-3)Gal(b1-4)GlcNAc(b1-2)Man(a1-6)]Man(b1-4)GlcNAc(b1-4)GlcNAc
# Outline: as §1
# [28] = molecular target: GlcNAc(b1-3)Gal(b1-4)GlcNAc(b1-3)Gal(b1-4)GlcNAc(b1-2)Man(a1-3)[GlcNAc(b1-3)Gal(b1-4)GlcNAc(b1-3)Gal(b1-4)GlcNAc(b1-2)Man(a1-6)]Man(b1-4)GlcNAc(b1-4)[Fuc(a1-6)]GlcNAc
# Outline: as §1
# [29] = molecular target: Man(a1-2)Man(a1-2)Man(a1-6)[Man(a1-3)]Man
# Outline: as §1
# Man(a1-2)Man(a1-3)Man = molecular target: Man(a1-2)Man(a1-3)Man
# Outline: as §1
# [30] = molecular target: Neu5Ac(a2-3)Gal(b1-3)GlcNAc6S
# Outline: as §1
# [31] = molecular target: Neu5Ac(a2-3)Gal(b1-4)GlcNAc(b1-2)Man(a1-3)[GlcNAc(b1-4)][Neu5Ac(a2-3)Gal(b1-4)GlcNAc(b1-2)Man(a1-6)]Man(b1-4)GlcNAc(b1-4)GlcNAc
# Outline: as §1
# [32] = molecular target: Neu5Ac(a2-3)Gal(b1-4)[Fuc(a1-3)]GlcNAc(b1-3)Gal(b1-4)GlcNAc
# Outline: as §1
# [33] = molecular target: Neu5Ac(a2-3)Gal(b1-4)[Fuc(a1-3)]GlcNAc(b1-3)Gal(b1-4)[Fuc(a1-3)]GlcNAc(b1-3)Gal(b1-4)[Fuc(a1-3)]GlcNAc
# Outline: as §1
# [34] = molecular target: Neu5Ac(a2-6)Gal(b1-4)GlcNAc(b1-2)Man(a1-6)Man(b1-4)GlcNAc(b1-4)GlcNAc
# Outline: as §1
# [35] = molecular target: Neu5Ac(a2-6)Gal(b1-4)GlcNAc(b1-3)Gal(b1-4)GlcNAc(b1-2)Man(a1-3)[Neu5Ac(a2-6)Gal(b1-4)GlcNAc(b1-3)Gal(b1-4)GlcNAc(b1-2)Man(a1-6)]GalNAc
# Outline: as §1
# [36] = molecular target: Neu5Ac(a2-6)Gal(b1-4)GlcNAc(b1-3)Gal(b1-4)GlcNAc(b1-3)Gal(b1-4)GlcNAc
# Outline: as §1
# [37] = molecular target: Neu5Ac(b2-6)Gal(b1-4)GlcNAc
# Outline: as §1
# [38] = molecular target: Neu5Gc(a2-3)Gal(b1-4)[Fuc(a1-3)]GlcNAc
# Outline: as §1
binder,measurement,setting,value
DrGal9 (Danio rerio) (protein) MAFYQQPPYYNPRIPFSGPIQGGLQDGKSIIISGRVLPGANRFHVNLQCGSHSEANVALHFNPRYEDTDYVVNNSYLNRTWGSEERKYESPFAQGQTFTLQILVAQDKYKISTNGRHFMDYKHRIPFTQVDTVAVEGMVEVNSVAFQNPAGFIPPQAGYAPQYAVPPGCGFPAFPSAPNYTIPHKTVMNGGLHPGKNIVINGVVNPNAKSIIFNLCYRSGIAFHYNPRFDENVVVRNTNQMEKWGAEERFGGLPFHKGQPFQVTISCNPQHYNVFVNGKQEHTYKHRYTKLNDIDILEICGDLQLTSVQA,glycan array binding signal (z-score),[1],-0.123
same,glycan array binding signal (z-score),[2],3.83
same,glycan array binding signal (z-score),[3],-0.32
same,glycan array binding signal (z-score),[4],-0.391
same,glycan array binding signal (z-score),[5],0.599
same,glycan array binding signal (z-score),[6],3.36
same,glycan array binding signal (z-score),[7],-0.391
same,glycan array binding signal (z-score),[8],-0.329
same,glycan array binding signal (z-score),[9],-0.36
same,glycan array binding signal (z-score),[10],-0.336
same,glycan array binding signal (z-score),[11],-0.409
same,glycan array binding signal (z-score),Gal(a1-3)Gal,-0.376
same,glycan array binding signal (z-score),Gal(a1-4)Gal(b1-4)Glc,-0.356
same,glycan array binding signal (z-score),Gal(b1-3)GalNAc,-0.351
same,glycan array binding signal (z-score),[12],-0.117
same,glycan array binding signal (z-score),[13],-0.053
same,glycan array binding signal (z-score),[14],1.3
same,glycan array binding signal (z-score),[15],5.22
same,glycan array binding signal (z-score),[16],0.373
same,glycan array binding signal (z-score),[17],4.02
same,glycan array binding signal (z-score),[18],4.33
same,glycan array binding signal (z-score),[19],3.48
same,glycan array binding signal (z-score),[20],3.44
same,glycan array binding signal (z-score),[21],3.19
same,glycan array binding signal (z-score),[22],3.05
same,glycan array binding signal (z-score),[23],3.6
same,glycan array binding signal (z-score),[24],0.054
same,glycan array binding signal (z-score),[25],-0.007
same,glycan array binding signal (z-score),GalNAc(a1-3)Gal,-0.402
same,glycan array binding signal (z-score),[26],-0.386
same,glycan array binding signal (z-score),[27],1.73
same,glycan array binding signal (z-score),[28],3.13
same,glycan array binding signal (z-score),[29],-0.361
same,glycan array binding signal (z-score),Man(a1-2)Man(a1-3)Man,-0.396
same,glycan array binding signal (z-score),[30],-0.144
same,glycan array binding signal (z-score),[31],0.144
same,glycan array binding signal (z-score),[32],-0.356
same,glycan array binding signal (z-score),[33],-0.384
same,glycan array binding signal (z-score),[34],-0.399
same,glycan array binding signal (z-score),[35],1.22
same,glycan array binding signal (z-score),[36],0.598
same,glycan array binding signal (z-score),[37],-0.398
same,glycan array binding signal (z-score),[38],-0.351
